Measurements published in PubChem BioAssay AID1159580 (chemical genetic matrix, 2015).
Several values for one entry are separate records, joined by “and”; a condition that tells them apart may be missing. Equal entries are not always repeated. The whole screen tested about 5,500 compounds, of which about 2,000 (36%) were called active. Inconclusive results (about 18%) are left out. Rule as the data show it: active = normalized growth mostly below about 0.91 (no sharp cut-off); inconclusive = no clear call, values can overlap the other calls; inactive = mostly above about 0.92. The list shows a part of the results.

Assay: chemical genetic growth profiling, strain panel (AID 1159580);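 also: tested at 20 µM; growth read once vehicle control cultures reached saturation at 30 °C; 1 = growth at the plate median or of vehicle wells; lower values mean less growth of the strain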
Details: S. cerevisiae deletion strains, growth OD

Measured: normalized growth

C=C1C2CC[C@@]3(C)[C@H](c4ccoc4)OC(=O)C[C@]13O[C@H]1CC(=O)C(C)(C)[C@H](C(O)C(=O)OC)[C@@]21C (some centres undefined)
inactive: locus YAL021C, strain ccr4, hits give low values 1.06 | locus YAL026C, strain drs2, hits give low values 0.995 | locus YAL030W, strain snc1, hits give low values 0.995 | locus YBL061C, strain skt5, hits give low values 0.985 | locus YBR009C, strain hhf1, hits give low values 1.05 | locus YBR021W, strain FUR4, hits give low values 0.993 | locus YBR023C, strain chs3, hits give low values 1.01 | locus YBR171W, strain sec66, hits give low values 0.994 | locus YBR229C, strain ROT2, hits give low values 1 | locus YBR231C, strain swc5, hits give low values 0.993 | locus YBR279W, strain paf1, hits give low values 1 | locus YCL011C, strain gbp2, hits give low values 1.02 | locus YCL016C, strain dcc1, hits give low values 1.01 | locus YCL029C, strain bik1, hits give low values 1.01 | locus YCL061C, strain MRC1, hits give low values 1 | locus YCL069W, strain vba3, hits give low values 0.997 | locus YCR088W, strain abp1, hits give low values 0.999 | locus YDL005C, strain med2, hits give low values 0.989 | locus YDL035C, strain GPR1, hits give low values 1.01 | locus YDL040C, strain nat1, hits give low values 0.998 | locus YDL074C, strain BRE1, hits give low values 1.02 | locus YDL101C, strain DUN1, hits give low values 1.01 | locus YDL134C, strain PPH21, hits give low values 1.01 | locus YDL185W, strain tfp1, hits give low values 1.01 | locus YDL192W, strain arf1, hits give low values 1.01 | locus YDR001C, strain nth1, hits give low values 1.02 | locus YDR069C, strain doa4, hits give low values 0.99 | locus YDR101C, strain arx1, hits give low values 0.994 | locus YDR137W, strain rgp1, hits give low values 0.959 | locus YDR159W, strain sac3, hits give low values 0.995 | locus YDR162C, strain NBP2, hits give low values 1.02 | locus YDR195W, strain ref2 0.961 | locus YDR297W, strain sur2, hits give low values 1.02 | locus YDR318W, strain mcm21, hits give low values 1.01 | locus YDR334W, strain swr1, hits give low values 0.997 | locus YDR335W, strain msn5, hits give low values 1.01 | locus YDR388W, hits give low values 1.01 | locus YDR392W, strain spt3, hits give low values 0.958 | locus YDR502C, strain sam2, hits give low values 1.02 | locus YEL003W, strain gim4, hits give low values 1 | locus YEL037C, strain rad23, hits give low values 1 | locus YEL061C, strain CIN8 (second series), hits give low values 0.996 | locus YER015W, strain faa2, hits give low values 1 | locus YER016W, strain bim1, hits give low values 0.997 | locus YER110C, hits give low values 1.01 | locus YER111C, strain swi4, hits give low values 0.994 | locus YER155C, strain BEM2 (second series), hits give low values 0.983 | locus YER155C, strain BEM2, hits give low values 0.994 | locus YER167W, strain BCK2, hits give low values 1.01 | locus YFR010W, strain ubp6, hits give low values 0.976 | locus YGL078C, strain dbp3, hits give low values 1.02 | locus YGL086W, strain mad1, hits give low values 1.01 | locus YGL167C, strain pmr1, hits give low values 1 | locus YGL173C, strain kem1, hits give low values 1 | locus YGL227W, strain vid30, hits give low values 0.991 | locus YGL240W, strain doc1, hits give low values 0.989 | locus YGL248W, strain PDE1, hits give low values 1.01 | locus YGL253W, strain hxk2, hits give low values 0.99 | locus YGR078C, strain PAC10, hits give low values 1.01 | locus YGR135W, strain pre9, hits give low values 1.02 | locus YGR252W, strain gcn5, hits give low values 1.01 | locus YHR013C, strain ard1, hits give low values 1.01 | locus YHR027C, strain rpn1, hits give low values 0.991 | locus YHR030C, strain SLT2, hits give low values 0.963 | locus YHR079C, strain IRE1 (second series), hits give low values 1.01 | locus YHR079C, strain IRE1, hits give low values 0.98 | locus YHR094C, strain hxt1, hits give low values 1.02 | locus YHR129C, strain ARP1, hits give low values 1 | locus YHR142W, strain chs7, hits give low values 1.01 | locus YHR200W, strain rpn10, hits give low values 1.02 | locus YIL066C, strain RNR3, hits give low values 1.02 | locus YIL073C, strain SPO22, hits give low values 1.03 | locus YIL125W, strain kgd1, hits give low values 1 | locus YIR030C, strain dcg1, hits give low values 1.01 | locus YJL092W, strain hpr5, hits give low values 1 | locus YJL095W, strain BCK1 (second series), hits give low values 1.01 | locus YJL095W, strain BCK1, hits give low values 1.02 and 0.96 | locus YJL115W, strain asf1, hits give low values 0.995 | locus YJL129C, strain trk1, hits give low values 0.976 | locus YJL134W, strain LCB3, hits give low values 1.01 | locus YJL154C, strain vps35, hits give low values 0.995 | locus YJL164C, strain tpk1, hits give low values 1.03 | locus YJL166W, strain qcr8, hits give low values 1.02 | locus YJL168C, strain set2, hits give low values 1.01 | locus YJL187C, strain SWE1 (second series), hits give low values 1.01 | locus YJL187C, strain SWE1, hits give low values 1 | locus YJR043C, strain POL32, hits give low values 0.999 | locus YJR066W, strain TOR1, hits give low values 0.932 | locus YJR075W, strain HOC1, hits give low values 1.01 | locus YKL009W, strain mrt4, hits give low values 0.992 | locus YKL068W, hits give low values 1.01 | locus YKL085W, strain MDH1 (second series), hits give low values 1.01 | locus YKL085W, strain MDH1, hits give low values 1.01 | locus YKL160W, strain elf1, hits give low values 1.02 | locus YKL190W, strain CNB1, hits give low values 1 | locus YKR001C, strain vps1, hits give low values 1.01 | locus YKR026C, strain gcn3, hits give low values 0.994 | locus YKR091W, strain srl3, hits give low values 1 | locus YLL001W, strain dnm1, hits give low values 0.969 | locus YLL026W, hits give low values 1 | locus YLL041C, strain sdh2, hits give low values 1 | locus YLR027C, strain aat2, hits give low values 0.983 | locus YLR039C, strain RIC1, hits give low values 1.05 | locus YLR058C, strain SHM2, hits give low values 1.02 | locus YLR102C, strain apc9, hits give low values 1.01 | locus YLR113W, strain HOG1, hits give low values 1.01 | locus YLR221C, strain rsa3, hits give low values 0.976 | locus YLR258W, strain gsy2, hits give low values 1.01 | locus YLR262C, strain YPT6 (second series), hits give low values 1.01 | locus YLR262C, strain YPT6, hits give low values 1.02 | locus YLR268W, strain sec22, hits give low values 1 | locus YLR320W, strain mms22, hits give low values 0.982 | locus YLR342W, strain FKS1 (second series), hits give low values 0.996 | locus YLR342W, strain FKS1, hits give low values 0.99 | locus YLR357W, strain rsc2, hits give low values 0.975 | locus YLR370C, strain arc18, hits give low values 1.01 | locus YLR371W, strain rom2, hits give low values 1.02 | locus YLR384C, strain iki3, hits give low values 0.984 | locus YLR418C, strain cdc73, hits give low values 1.02 | locus YML016C, strain PPZ1, hits give low values 1.01 | locus YML032C, strain rad52, hits give low values 1.01 | locus YML120C, strain ndi1, hits give low values 1.01 | locus YML124C, strain tub3, hits give low values 1.01 | locus YMR058W, strain fet3, hits give low values 0.99 | locus YMR078C, strain ctf18, hits give low values 1.02 | locus YMR125W, strain sto1, hits give low values 0.983 | locus YMR129W, hits give low values 0.998 | locus YMR205C, strain PFK2, hits give low values 1.03 | locus YMR223W, strain ubp8, hits give low values 1.01 | locus YMR231W, strain pep5, hits give low values 0.998 | locus YMR307W, strain GAS1, hits give low values 1.01 | locus YNL067W, strain RPL9B, hits give low values 1.01 | locus YNL071W, strain lat1, hits give low values 1.02 | locus YNL128W, strain TEP1, hits give low values 1.01 | locus YNL153C, strain GIM3, hits give low values 1.01 | locus YNL183C, strain NPR1, hits give low values 0.945 | locus YNL209W, strain ssb2, hits give low values 1.01 | locus YNL233W, strain BNI4, hits give low values 1 | locus YNL248C, strain rpa49, hits give low values 0.959 | locus YNL250W, strain rad50, hits give low values 1 | locus YNL271C, strain bni1, hits give low values 1.01 | locus YNL298W, strain CLA4, hits give low values 1.01 | locus YNL307C, strain MCK1, hits give low values 1.02 | locus YNL322C, strain KRE1 (second series), hits give low values 1 | locus YNR049C, strain mso1, hits give low values 0.995 | locus YNR052C, strain pop2, hits give low values 1.01 | locus YOL006C, strain TOP1, hits give low values 1.03 | locus YOL012C, strain htz1 1.49 | locus YOL147C, strain pex11, hits give low values 1.01 | locus YOR001W, strain rrp6, hits give low values 0.953 | locus YOR061W, strain CKA2, hits give low values 1.01 | locus YOR069W, strain VPS5, hits give low values 1.01 | locus YOR070C, strain gyp1, hits give low values 0.99 | locus YOR080W, strain dia2, hits give low values 1 | locus YOR083W, strain WHI5, hits give low values 1.04 | locus YOR106W, strain vam3, hits give low values 1.02 | locus YOR136W, strain idh2, hits give low values 1.01 | locus YOR144C, strain elg1, hits give low values 1 | locus YOR184W, strain ser1, hits give low values 1.02 | locus YOR231W, strain MKK1, hits give low values 0.983 | locus YOR265W, strain rbl2, hits give low values 1.01 | locus YOR270C, strain vph1, hits give low values 0.995 | locus YOR290C, strain snf2, hits give low values 1.03 | locus YOR316C, strain cot1, hits give low values 1.01 | locus YPL051W, strain arl3, hits give low values 0.984 | locus YPL078C, strain atp4, hits give low values 1.02 | locus YPL106C, strain sse1, hits give low values 1.05 | locus YPL240C, strain hsp82, hits give low values 0.998 | locus YPL256C, strain CLN2, hits give low values 0.981 | locus YPR119W, strain clb2, hits give low values 1.01 | locus YPR141C, strain kar3, hits give low values 1 | locus YPR163C, strain tif3, hits give low values 1.01 | locus YPR167C, strain met16, hits give low values 1.01 | strain wtn01, hits give low values 1
